This is part of a sample that, as a whole, favours compounds with a hit. Of some 79,000 tested, about 15% had one in any assay. Calls of active or inactive are those of the source. Rule as the data show it: active = growth inhibition above about 70%; inactive = the rest.
Tests used:
[1] = NCI Yeast Anticancer Drug Screen. Data for the rad50 strain (AID 155);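 also: 0% = growth of vehicle-only cultures of the same strain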; settings: S. cerevisiae rad50 strain growth inhibition, active compounds read high
Outline: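 Compounds were tested on a yeast strain with an engineered DNA damage repair alteration; the reported value is growth inhibition normalised to vehicle treatment.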

[2] = NCI Yeast Anticancer Drug Screen. Data for the mec2-1 strain (AID 157); settings: S. cerevisiae mec2-1 strain, active compounds read high
Outline: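 mec2-1 yeast strain, carrying an alteration in DNA damage repair or cell cycle control, was exposed to compounds; growth inhibition was measured relative to vehicle-treated controls.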

[3] = NCI Yeast Anticancer Drug Screen. Data for the sgs1 mgt1 strain (AID 161);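 also: 0% = growth of cultures given vehicle only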; settings: S. cerevisiae sgs1 mgt1 strain, active compounds read high
Outline: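 Growth of a repair-deficient yeast mutant was monitored after compound treatment and expressed as inhibition relative to vehicle-treated cultures.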

[4] = NCI Yeast Anticancer Drug Screen. Data for the cln2 rad14 strain (AID 165);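 also: 0% = growth equal to vehicle treated cultures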; settings: S. cerevisiae cln2 rad14 strain, active compounds read high
Outline: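 Yeast carrying cln2 and rad14 alterations (cell cycle control and DNA damage repair) were exposed to compounds. Growth inhibition was measured against vehicle-treated controls.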

[5] = NCI Yeast Anticancer Drug Screen. Data for the bub3 strain (AID 167); settings: S. cerevisiae bub3 mutant strain, active compounds read high
Outline: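 Growth of a checkpoint-deficient yeast mutant is measured after compound exposure. Values represent inhibition relative to vehicle.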

[6] = NCI Yeast Anticancer Drug Screen. Data for the mlh1 rad18 strain (AID 175); settings: S. cerevisiae mlh1 rad18 strain growth inhibition, active compounds read high
Outline: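 Growth inhibition of the yeast strain was measured after compound exposure and expressed relative to vehicle-treated controls. The strain carries defined defects in DNA damage repair.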

[7] = at 5.0 µM (retest, dose inferred, filed as 0.5)
[8] = at 50.0 µM (retest, dose inferred, filed as 5.0)

Measured: growth inhibition

COC(=O)C(C#N)C(c1ccccc1)c1c[nH]c2ccccc12 (configuration not stated)
active: [1]; [8] 75% | [1]; at 50.0 µM 77.2% | [4]; [8] 82% | [5]; [8] 71% | [6]; [8] 89% | [6]; at 50.0 µM 71%
inactive: [1]; [7] -3% | [2]; [7] -4% | [2]; [8] 59% | [2]; at 50.0 µM 16.3% | [3]; [7] -5% | [3]; [8] 63% | [3]; at 50.0 µM 55.7% | [4]; [7] -52% | [4]; at 50.0 µM 24.1% | [5]; [7] -7% | [5]; at 50.0 µM -4.8% | [6]; [7] -14%

COc1cccc(C2Nc3ccccc3C(=O)N2N2CCOCC2)c1 (configuration not stated)
inactive: [1]; [7] 3% | [1]; [8] -2% | [1]; at 50.0 µM 50.9% | [2]; [7] 1% | [2]; [8] 6% | [2]; at 50.0 µM -7.2% | [3]; [7] 1% | [3]; [8] 0% | [3]; at 50.0 µM 32.4% | [4]; [7] 0% | [4]; [8] -6% | [4]; at 50.0 µM -21.6% | [5]; [7] -2% | [5]; [8] -5% | [5]; at 50.0 µM 7.4% | [6]; [7] -2% | [6]; [8] -3% | [6]; at 50.0 µM -5.05%

CCC[CH2][Ge]([CH2]CCC)([CH2]CCC)[O]C(=O)CC(=O)c1ccccc1
inactive: [1]; [7] 10% | [1]; [8] 62% | [1]; at 50.0 µM 53.3% | [2]; [7] -3% | [2]; [8] 65% | [2]; at 50.0 µM 45.1% | [3]; [7] 6% | [3]; [8] 41% | [3]; at 50.0 µM 32.2% | [4]; [7] 1% | [4]; [8] 20% | [4]; at 50.0 µM 43.5% | [5]; [7] -17% | [5]; [8] 27% | [6]; [7] -1% | [6]; [8] 46% | [6]; at 50.0 µM 67.4%
active: [5]; at 50.0 µM 79.5%

O=C1c2ccccc2C(=O)C2(C(c3ccccc3)c3ccccc3)N=NCC12 (configuration not stated)
inactive: [1]; [7] -5% | [1]; [8] 15% | [1]; at 50.0 µM 4.15% | [2]; [7] -1% | [2]; [8] -7% | [2]; at 50.0 µM 11.9% | [3]; [7] 0% | [3]; [8] 18% | [3]; at 50.0 µM 7.95% | [4]; [7] 5% | [4]; [8] 5% | [4]; at 50.0 µM -7.15% | [5]; [7] 27% | [5]; [8] 42% | [5]; at 50.0 µM 30.1% | [6]; [7] 13% | [6]; [8] 21% | [6]; at 50.0 µM 12.2%

CCCCCCCCCCCCS
inactive: [1]; [7] 0% | [1]; [8] -3% | [1]; at 50.0 µM 26.2% | [2]; [7] -1% | [2]; [8] -1% | [2]; at 50.0 µM 6.25% | [3]; [7] -3% | [3]; [8] -1% | [3]; at 50.0 µM 15.9% | [4]; [7] -2% | [4]; [8] 1% | [4]; at 50.0 µM 43.3% | [5]; [7] 2% | [5]; [8] -3% | [5]; at 50.0 µM -20.6% | [6]; [7] 3% | [6]; [8] 6% | [6]; at 50.0 µM -30.9%

COC(=O)C(=O)C(/C=N/C(=S)NCCc1ccc(OC)c(OC)c1)=C(/O)c1ccc([N+](=O)[O-])cc1
inactive: [1]; [7] 3% | [1]; [8] 15% | [1]; at 50.0 µM 0.3% | [2]; [7] -5% | [2]; [8] -3% | [2]; at 50.0 µM -7.95% | [3]; [7] 13% | [3]; [8] 1% | [3]; at 50.0 µM 19.4% | [4]; [7] 20% | [4]; [8] -11% | [4]; at 50.0 µM 30.9% | [5]; [7] 6% | [5]; [8] -13% | [5]; at 50.0 µM 15.4% | [6]; [7] -3% | [6]; [8] 8% | [6]; at 50.0 µM -9.7%

CN=c1sc2c(n1C)C(=O)c1ccccc1C2=O
inactive: [1]; [7] 26% | [1]; [8] 48% | [2]; [7] 17% | [2]; [8] 40% | [3]; [7] 31% | [3]; [8] 49% | [4]; [7] 21% | [4]; [8] 23% | [4]; at 50.0 µM 25.6% | [5]; [7] 28% | [5]; [8] 64% | [5]; at 50.0 µM 65.9% | [6]; [7] 23% | [6]; [8] 54%
active: [1]; at 50.0 µM 82.6% | [2]; at 50.0 µM 75.7% | [3]; at 50.0 µM 87.8% | [6]; at 50.0 µM 80.8%

O=C(Cc1csc2[n+]1C(=O)/C(=C/c1cccc([N+](=O)[O-])c1)S2)Nc1ccccc1
inactive: [1]; [7] -5% | [1]; [8] -3% | [1]; at 50.0 µM 41.3% | [2]; [7] -16% | [2]; [8] -5% | [2]; at 50.0 µM 44.2% | [3]; [7] -8% | [3]; [8] 11% | [3]; at 50.0 µM 24% | [4]; [7] -24% | [4]; [8] -17% | [4]; at 50.0 µM 37.5% | [5]; [7] -5% | [5]; [8] 17% | [5]; at 50.0 µM 10.8% | [6]; [7] -3% | [6]; [8] -9% | [6]; at 50.0 µM 33.9%

CCN(CC)Cc1ccc(Nc2cc(C)nc(/N=C(\N)Nc3ccc(Cl)c(Cl)c3)n2)cc1
inactive: [1]; [7] 66% | [2]; [7] 55% | [3]; [7] 59% | [4]; [7] 11% | [5]; [7] 7% | [6]; [7] 55%
active: [1]; [8] 97% | [1]; at 50.0 µM 97.3% | [2]; [8] 98% | [2]; at 50.0 µM 95.3% | [3]; [8] 98% | [3]; at 50.0 µM 98.1% | [4]; [8] 97% | [4]; at 50.0 µM 82.5% | [5]; [8] 98% | [5]; at 50.0 µM 94.2% | [6]; [8] 98% | [6]; at 50.0 µM 97.3%
